Test [1] addresses Short transient receptor potential channel 6 (Mus musculus) (UniProt Q61143). In words: mouse TRPC6 channel activators, confirmation, HEK293 cells, membrane potential dye, duplicate (AID 488961;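 active = ratio signal rise beyond 5 SD above unstimulated control wells' mean, seen in both duplicate runs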;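 as to activation: plate controls were buffer EC0 wells for no effect and acetylcholine ECmax response for full effect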). Conditions: HEK293-TRPC6 membrane potential dye fluorescence, FDSS, at 10 µM; hits give high values.
Test [2] has as its target Potassium voltage-gated channel subfamily E member 1 (Homo sapiens) + Potassium voltage-gated channel subfamily KQT member 1 (Homo sapiens) (UniProt P15382+P51787). Description: KCNQ1-E1 channel activation – thallium flux, CHO-K1 KCNQ1/E1 cells, selectivity assay for KCNQ1 potentiator project, confirmation (AID 493186;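 active = mean duplicate activation above the buffer control mean plus 5 SD of those controls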). The note with it: FluxOR thallium flux, at 10 µM.
The target in test [3] is Potassium voltage-gated channel subfamily KQT member 1 (Homo sapiens) (UniProt P51787). In words: block of human KCNQ1 potassium current – cell-based, automated electrophysiology, orthogonal assay, confirmation (AID 624120;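 active = KCNQ1 current drop exceeding 3 SD of negative control wells, seen in both duplicate runs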). The note with it: KCNQ1-CHO cells, automated patch clamp current; at 10 µM. For orientation: In patch-clamp work, channel activity is measured electrically.

The target is the same in test [4]. Description: KCNQ1 activation in stable CHO cells – cell-based, FluxOR thallium flux, selectivity assay for KCNQ2 potentiator project, confirmation (AID 2283;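 active = fluorescence ratio rise of at least 3 SD of vehicle wells above their mean, in both replicate wells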;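 also: 0% = vehicle mean plus 3 SD and 100% = vehicle minus unstimulated blank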). The note with it: FluxOR thallium flux fluorescence, at 10 µM, hits give high values, beyond 3SD, as % of vehicle-control signal.
Test [5] has as its target Potassium voltage-gated channel subfamily KQT member 2 (Rattus norvegicus) (UniProt O88943). Description: KCNQ2 potassium channel activity enhancers – cell-based, CHO, FluxOR thallium flux, duplicate, confirmation (AID 2287;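 active = fluorescence ratio rising 3 SD or more over the vehicle control mean in both replicates, plus primary screen hit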;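 also: peak minus minimum thallium fluorescence divided by baseline after K/Tl stimulus; 0% = vehicle mean plus 3 SD and 100% = vehicle minus unstimulated blank difference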). Conditions: CHO-KCNQ2 cells, FluxOR thallium flux fluorescence; at 10 µM; hits give high values.
Test [6] has the same target. Description: W236L mutant KCNQ2 current enhancers – cell-based, rat KCNQ2 W236L, CHO, automated patch clamp, mechanism study for KCNQ2 potentiator project (AID 2558). Conditions: at 25 µM.
Test [7] can be described thus: nonspecific flux increase, KCNQ1-free cells – parental CHO cells, counter-screen for KCNQ1 potentiator project (AID 493006;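 active = duplicate-averaged activation above buffer control mean plus 5 SD of those controls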;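 also: fluorescence ratio of max minus min over baseline after K+ and Tl+ depolarization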). Conditions: parental CHO-K1 cells, FluxOR thallium flux, at 10 µM; hits give high values.
Test [8] concerns the target Potassium voltage-gated channel subfamily KQT member 1 (Homo sapiens) (UniProt P51787). In words: enhancement of KCNQ1 channel thallium flux – FluxOR thallium flux, CHO cells, duplicates, confirmation (AID 493007;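 active = potentiation averaged over duplicate wells exceeding buffer-only control mean by more than 3 SD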;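 also: 0% = buffer-only wells and 100% = R-L3 activator control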). Conditions: KCNQ1 cell line, FluxOR thallium flux fluorescence, at 10 µM; hits give high values, % of reference activator effect, buffer zero.
Test [9] deals with Potassium voltage-gated channel subfamily KQT member 2 (Rattus norvegicus) (UniProt O88943). Description: KCNQ2 thallium flux enhancement – KCNQ2-CHO-K1 cells, selectivity assay for KCNQ1 potentiator project (AID 493009;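 active = mean duplicate potentiation above the buffer control mean plus 5 SD of buffer wells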;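 also: assay conditions were tuned for KCNQ1 rather than KCNQ2 modulators; signal is max minus min fluorescence divided by baseline after thallium stimulus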). The note with it: FluxOR thallium flux fluorescence, at 10 µM; hits give high values, scaled: buffer 0, activator control 100.
Test [10] addresses Potassium voltage-gated channel subfamily KQT member 1 (Homo sapiens) (UniProt P51787). Description: KCNQ1 activators by electrophysiology – IonWorks patch clamp, KCNQ1-CHO cells, orthogonal assay for KCNQ1 potentiator project, confirmation (AID 493184;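 active = current rise at least 3 SD above the untreated control mean in each of two repeat wells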). The note with it: automated patch clamp current, at 10 µM; hits give high values.
The target in test [11] is Inward rectifier potassium channel 2 (Mus musculus) (UniProt P35561). In words: PubChem AID 2345.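 Also: 0% = vehicle mean plus 3 SD and 100% = vehicle minus no-stimulus blank window.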 The note with it: HEK293 Kir2.1, FluxOR thallium flux fluorescence; at 10 µM; hits give high values.
Test [12] has as its target Short transient receptor potential channel 4 (Mus musculus) (UniProt Q9QUQ5). Description: DAMGO-gated TRPC4 membrane potential modulation – cell-based, second specificity screen, HEK293 TRPC4/mu-opioid, selectivity assay for TRPC6 inhibitor project, confirmation (AID 2776;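 active = compounds whose fluorescence signal differed from control wells by over 3 SD, either direction, in both duplicate plates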). Conditions: HEK293 TRPC4/MOR, membrane potential dye fluorescence, at 10 µM, channel activated by saturating DAMGO dose; hits give high values.

The subject of test [13] is transient receptor potential cation channel C4 (TRPC4), mouse. Description: membrane potential change in TRPC4 cells – cell-based, HEK293 TRPC4/mu-opioid, membrane potential dye, selectivity assay for TRPC6 inhibitor project, confirmation (AID 2777;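 active = rise or fall in signal beyond 3 SD of buffer-only wells in both replicate plates, either sign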;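 also: integrated kinetic ratio of fluorescence range over baseline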). The note with it: membrane potential fluorescence, at 10 µM.
Test [14] is described as follows: parental HEK293 depolarization signal interference – cell-based, second counter screen, counter-screen for TRPC6 inhibitor project, confirmation (AID 2779;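 active = membrane potential signal moving either way by over 3 SD of the maximum-effect control, in both duplicate plates, meaning non-specific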). The note with it: parental HEK293 membrane potential dye fluorescence; at 10 µM; maximal acetylcholine challenge after compound addition. (The purpose of a counterscreen is to sort out artefacts and off-target activity.)

The nature of test [15]: nonspecific voltage dye signal in HEK293 – cell-based, parental HEK293, counter-screen for TRPC6 inhibitor project, confirmation (AID 2780;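 active = membrane potential signal shifting up or down by more than 3 SD of buffer-only wells, on both duplicate plates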;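 as to membrane potential signal change: plate controls were buffer EC0 wells for no effect and acetylcholine ECmax wells for full effect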). Conditions: parental HEK293 membrane potential dye fluorescence; at 10 µM.
Test [16] deals with Short transient receptor potential channel 6 (Mus musculus) (UniProt Q61143). Description: blockers of TRPC6 cation channel activity – HEK293 cells, membrane potential dye, duplicate, confirmation (AID 488960;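 active = fluorescence ratio falls more than 5 SD below the full-stimulation control mean, in both duplicate runs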;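 as to inhibition: integrated fluorescence ratio of peak minus minimum over baseline after agonist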). The note with it: ACh-evoked depolarization, at 10 µM; hits give high values.

The structures appear in SMILES notation. Values without a mark were called inactive. The list shows a part of the results. The source made the active and inactive calls.

The inhibition is how much of the control response was suppressed.

Sequence of Inward rectifier potassium channel 2 (Mus musculus) (P35561 whole entry, looked up): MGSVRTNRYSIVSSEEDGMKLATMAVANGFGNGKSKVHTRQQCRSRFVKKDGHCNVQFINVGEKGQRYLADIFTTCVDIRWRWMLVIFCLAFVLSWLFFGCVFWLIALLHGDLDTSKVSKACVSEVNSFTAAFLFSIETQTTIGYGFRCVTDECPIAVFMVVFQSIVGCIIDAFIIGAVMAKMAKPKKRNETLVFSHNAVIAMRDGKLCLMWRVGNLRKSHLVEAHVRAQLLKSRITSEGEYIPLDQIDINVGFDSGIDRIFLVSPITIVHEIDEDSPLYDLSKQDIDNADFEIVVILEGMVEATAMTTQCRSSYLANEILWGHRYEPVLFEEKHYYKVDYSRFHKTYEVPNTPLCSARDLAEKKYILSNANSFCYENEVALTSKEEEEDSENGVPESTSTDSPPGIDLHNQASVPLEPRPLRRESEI
Sequence of Short transient receptor potential channel 4 (Mus musculus) (Q9QUQ5 whole entry, looked up): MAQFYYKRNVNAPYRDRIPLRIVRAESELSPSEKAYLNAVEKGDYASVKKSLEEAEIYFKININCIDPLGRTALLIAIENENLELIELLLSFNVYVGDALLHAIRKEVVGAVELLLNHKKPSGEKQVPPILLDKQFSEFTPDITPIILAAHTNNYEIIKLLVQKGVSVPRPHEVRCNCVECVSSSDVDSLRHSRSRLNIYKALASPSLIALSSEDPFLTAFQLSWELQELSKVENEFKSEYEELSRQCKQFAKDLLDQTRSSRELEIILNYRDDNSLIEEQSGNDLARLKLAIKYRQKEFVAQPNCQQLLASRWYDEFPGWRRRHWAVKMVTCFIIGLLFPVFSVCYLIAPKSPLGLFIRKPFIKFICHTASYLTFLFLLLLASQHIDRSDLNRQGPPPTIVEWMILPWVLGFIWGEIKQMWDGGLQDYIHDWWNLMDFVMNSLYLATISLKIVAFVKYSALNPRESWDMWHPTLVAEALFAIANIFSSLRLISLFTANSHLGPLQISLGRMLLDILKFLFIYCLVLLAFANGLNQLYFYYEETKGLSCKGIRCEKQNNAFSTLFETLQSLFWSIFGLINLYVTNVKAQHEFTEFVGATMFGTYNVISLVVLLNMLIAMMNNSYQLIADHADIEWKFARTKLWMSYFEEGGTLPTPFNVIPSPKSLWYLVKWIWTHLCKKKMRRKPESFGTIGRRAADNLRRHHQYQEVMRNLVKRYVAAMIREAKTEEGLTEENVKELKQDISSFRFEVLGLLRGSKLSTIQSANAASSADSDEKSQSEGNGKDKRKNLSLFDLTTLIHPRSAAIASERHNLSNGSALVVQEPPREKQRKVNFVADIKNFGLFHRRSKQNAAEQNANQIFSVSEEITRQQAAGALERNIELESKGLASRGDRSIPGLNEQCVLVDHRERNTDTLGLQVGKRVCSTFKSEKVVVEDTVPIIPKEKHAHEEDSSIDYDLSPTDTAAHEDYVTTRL
Sequence of Potassium voltage-gated channel subfamily KQT member 1 (Homo sapiens) (P51787 whole entry, looked up): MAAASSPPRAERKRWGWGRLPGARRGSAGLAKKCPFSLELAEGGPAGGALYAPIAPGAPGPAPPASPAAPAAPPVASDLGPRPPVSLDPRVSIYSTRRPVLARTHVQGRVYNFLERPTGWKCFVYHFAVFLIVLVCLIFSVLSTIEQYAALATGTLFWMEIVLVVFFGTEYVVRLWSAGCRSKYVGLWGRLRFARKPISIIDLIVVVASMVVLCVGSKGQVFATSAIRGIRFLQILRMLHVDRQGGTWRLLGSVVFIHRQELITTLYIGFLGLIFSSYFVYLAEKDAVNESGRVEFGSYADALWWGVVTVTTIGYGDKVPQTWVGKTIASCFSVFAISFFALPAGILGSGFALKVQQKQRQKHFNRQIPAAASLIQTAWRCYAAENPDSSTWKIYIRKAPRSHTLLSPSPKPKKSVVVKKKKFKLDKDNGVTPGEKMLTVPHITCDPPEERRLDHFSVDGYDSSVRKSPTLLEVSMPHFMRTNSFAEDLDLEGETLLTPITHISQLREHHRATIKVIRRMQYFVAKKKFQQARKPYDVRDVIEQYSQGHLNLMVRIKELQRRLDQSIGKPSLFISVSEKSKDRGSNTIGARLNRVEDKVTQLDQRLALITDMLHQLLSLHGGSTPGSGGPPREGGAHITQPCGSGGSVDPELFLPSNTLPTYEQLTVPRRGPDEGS
Sequence of Short transient receptor potential channel 6 (Mus musculus) (Q61143 whole entry, looked up): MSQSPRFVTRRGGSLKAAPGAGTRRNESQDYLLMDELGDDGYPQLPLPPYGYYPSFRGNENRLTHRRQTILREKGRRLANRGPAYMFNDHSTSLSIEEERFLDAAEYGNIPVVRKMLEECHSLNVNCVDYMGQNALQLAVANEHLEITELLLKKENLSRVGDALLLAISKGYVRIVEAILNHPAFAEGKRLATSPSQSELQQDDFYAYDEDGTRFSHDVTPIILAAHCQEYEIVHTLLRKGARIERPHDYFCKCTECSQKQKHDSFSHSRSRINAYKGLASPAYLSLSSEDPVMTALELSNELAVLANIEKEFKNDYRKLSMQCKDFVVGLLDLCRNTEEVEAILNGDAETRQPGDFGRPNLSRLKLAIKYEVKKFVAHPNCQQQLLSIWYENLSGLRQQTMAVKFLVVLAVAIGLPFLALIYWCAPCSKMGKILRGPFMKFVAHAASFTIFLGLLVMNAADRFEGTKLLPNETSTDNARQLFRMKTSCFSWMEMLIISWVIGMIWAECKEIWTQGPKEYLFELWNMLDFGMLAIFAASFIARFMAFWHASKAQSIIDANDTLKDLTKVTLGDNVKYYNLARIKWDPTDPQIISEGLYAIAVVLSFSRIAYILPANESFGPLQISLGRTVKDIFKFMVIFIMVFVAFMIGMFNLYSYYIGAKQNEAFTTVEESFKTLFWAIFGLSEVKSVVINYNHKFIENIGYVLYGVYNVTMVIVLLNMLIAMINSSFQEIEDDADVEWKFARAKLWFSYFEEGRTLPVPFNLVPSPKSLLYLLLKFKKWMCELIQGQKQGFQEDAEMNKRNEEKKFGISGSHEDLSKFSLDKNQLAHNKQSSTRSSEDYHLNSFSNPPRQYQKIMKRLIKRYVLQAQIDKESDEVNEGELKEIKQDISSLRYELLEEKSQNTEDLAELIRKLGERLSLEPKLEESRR
Sequence of Potassium voltage-gated channel subfamily E member 1 (Homo sapiens) + Potassium voltage-gated channel subfamily KQT member 1 (Homo sapiens) (P51787 whole entry, looked up): as the sequence (P51787 whole entry, looked up) above

Turning to `O=C(NCCc1c[nH]c2ccccc12)C1CCN(Cc2ccc(Br)cc2)CC1`, in [1], the result was inactive.
As for `CC(NCc1ccccc1OC1CCCC1)c1ccccc1` (centres undefined), the activation in [1] was 122% (active).
On to `Cc1[nH][nH]c(=O)c1C(c1ccc(-c2ccc(Cl)cc2)o1)c1c(C)[nH][nH]c1=O`, for which, in [2], the result was inactive.
As for `FC(F)(F)c1cccc(NC(=S)Nc2cccc(Cl)c2)c1`, the result in test [3] was inactive.
As for `S=C(NCc1ccc(Cl)cc1)NC12CC3CC(CC(C3)C1)C2`, the outcome in [3] was active.
For `O=c1c2cc(Br)ccc2nc(-c2cccc(Cl)c2)n1O`, the activation over 3SD threshold in test [4] was 68.1% (active). The potentiation, less the hit threshold in test [5] was 84.4% (active). Moreover, the outcome in [6] and in [10] was inactive. Also, the activation in [7] is 803% (active). Besides, the potentiation is 257% (active) in test [8] and 703% (active) in [9].
For `Cc1ccc(CS(=O)(=O)c2ncc(Cl)c(C(=O)Nc3nnc(C)s3)n2)cc1`, the activation over 3SD threshold in test [4] is 79.7% (active). Besides, the potentiation, less the hit threshold in test [5] was -85.4%. For the same compound, the activity over 3SD threshold in test [11] was -51.4%. In addition, the current increase over 3SD of negative controls (%), hits give high values in test [6] is 48.4% (active).
Regarding `CC(Nc1nc(N2CCCC2)nc2ccccc12)c1ccccc1` (centres undefined), the compound was called inactive in [12], in [13], in test [14], in [15], in [16] and in test [1].
For `COc1ccc(NC(=O)CCCC2CCCCC2)c(OC)c1`, the activation over 3SD threshold in [4] is -6.1%. Also, in test [5], the potentiation, less the hit threshold is 80% (active). Further, the result in test [6] was inactive.
Consider `CCCCOc1ccc(CSC(=N)N)cc1[N+](=O)[O-]`, for which, in test [12], the inhibition was 77.5% (active). For the same compound, the call in test [13], in test [14], in test [16] and in test [1] was inactive. Further, in test [15], the membrane potential signal change was -186% (active).
As to `CC(=O)NNC(=O)c1csc(Cc2c(Cl)sc3ccc(Cl)cc23)n1`, the activation over 3SD threshold in [4] is -5%. The potentiation, less the hit threshold in [5] is 12.3% (active). For the same compound, in [11], the activity over 3SD threshold is -69.1%. Further, the current increase over 3SD of negative controls (%), hits give high values in [6] was 1.62% (active).
On to `Cc1cc(C(=O)OCC(=O)Nc2ccc(F)c(F)c2)c(C)o1`, for which the activation over 3SD threshold in test [4] was -23.1%. In addition, the potentiation, less the hit threshold in test [5] is 17.6% (active). Further, the result in test [6] was inactive.
As to `Oc1c(Cl)cc(Cl)c(Cl)c1Cc1c(O)c(Cl)cc(Cl)c1Cl`, in [4], the activation over 3SD threshold is -3.6%. Further, the potentiation, less the hit threshold in test [5] was 112% (active). Further, the activity over 3SD threshold in test [11] was -73.8%. For the same compound, the result in [6], in [1] and in test [10] was inactive. In addition, the inhibition in test [12] is 29.5% (active); in test [16], 96.7% (active). Besides, the activity change, negative = inhibition in test [13] was 4.36% (active). The signal change vs control in test [14] is -19% (active). Further, in test [15], the membrane potential signal change was 2.04% (active). Besides, the activation in test [7] is 414% (active). For the same compound, the potentiation in test [8] was 81.5% (active); in test [9] it was 480% (active).
With `Fc1cc(F)c2nc(Nc3nc4c(F)cccc4s3)sc2c1`, the activation over 3SD threshold in test [4] is -15.7%. Further, in [5], the potentiation, less the hit threshold was 20.5% (active). In addition, the outcome in test [6] and in test [10] was inactive. Further, the activation in test [7] is 330% (active). The potentiation was 196% (active) in test [8] and 422% (active) in test [9].

(Values after PubChem BioAssay.)
